This passage reports Potency results from PubChem BioAssay AID493185 (National Center for Advancing Translational Sciences (NCATS), 2011).

Activity calls are given as the source filed them. Entries that show only a call come without a potency. Calls follow the shape of the dose curve; as a rule, active = well fitted activation curve with a large enough effect; inconclusive = small, poorly fitted or top-dose-only effect; inactive = no such curve, though single readings can be large or run the other way.

The nature of the test: Counterscreen for Identifying a Potential Treatment of Ataxia-Telangiectasia: Hit Validation. The conditions noted are these: cell-free AlphaLISA/AlphaScreen artifact counterscreen, PBS only, no cells; series mostly up to 76.9 µM. The method in brief: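 Cell-free AlphaLISA counterscreen: compounds (up to 76.7 uM final) in PBS with detection mix of anti-pKAP1 and anti-KAP1 antibodies on donor/acceptor beads plus lysis buffer, incubated 6 hr at 25C before AlphaScreen read.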
Turning to `O=C(CSc1ccccn1)N/N=C/C=C/c1ccccc1`, the Potency entry is “inactive”.

Turning to `CN(C)C(=O)c1nc2ccc(Cl)cn2c1CNCc1cccc(OC(F)(F)F)c1`, the Potency entry is “inactive”.

Regarding `CCC(=O)Nc1ccc(S(=O)(=O)c2ccc(NC(=O)CC)cc2)cc1`, the Potency result was “inactive”.

As for `Cc1cc(C)n2nc(C(=O)OCCOc3ccc(F)cc3)nc2n1`, the Potency entry is “inactive”.

Consider `O=C(O)c1nccnc1C(=O)Nc1ccccc1-c1ccccc1`, for which the Potency result is “inactive”.

On to `COc1ccc(-n2c(=S)[nH]c3ccccc3c2=S)cc1`, for which the Potency result was “inactive”.

Turning to `CCC(C)NC(=O)c1cn(CCOC)c(=O)c2c1c1ccccc1n2C` (configuration not stated), the Potency result was “inactive”.

For `CCOC(=O)c1ccc(-n2c(C)nc3ccc(Br)cc3c2=O)cc1`, the Potency result is “inactive”.

For `CCOC(=O)N1CCC(NC(=O)C2CCN(S(=O)(=O)c3cccc4cccnc34)CC2)CC1`, the Potency result was “inactive”.

`COC(=O)N/N=C/c1ccccc1OCCOc1ccc(OC)cc1`: the Potency entry is “inactive”.

For the molecule `C=CCOC(=O)C1=C[C@H](c2coc3ccccc3c2=O)C[C@H](OCc2ccc(CO)cc2)O1`, the Potency result is “inactive”.

As for `COc1cc(CCC(=O)OCC(=O)N2CCc3ccccc32)cc(OC)c1OC`, the Potency result was “inactive”.

With `O=C(C[n+]1cccc2ccccc21)c1ccc(NC(=O)c2ccccc2)cc1`, the Potency result is “inactive”.

On to `CCC12CN(C(=O)c3ccc([N+](=O)[O-])cc3)CC(CC)(CN(C(=O)c3ccc([N+](=O)[O-])cc3)C1)C2=O`, for which the Potency result is “inactive”.

On to `CC1=NOC2(C1)N(C)c1ccccc1C2(C)C` (configuration not stated), for which the Potency entry is “inactive”.

`CC(=O)c1ccc([N+](=O)[O-])c(CS(=O)(=O)c2ccc(Cl)cc2)c1`: the Potency result is “inactive”.

In the case of `COc1ccc(N(CCC#N)C(=O)/C(C#N)=C\c2cccs2)cc1`, the Potency result was “inactive”.
